From PubChem BioAssay (EPA / NIEHS)
Values joined by “and” are separate entries in the source; they are usually repeats but may differ in a detail not shown here. Identical values can stand only once. Results filed as inconclusive are left out. The source holds several records for some structures; these can differ, active in one and inactive in another. Active and inactive are the calls of the source. Rule for the calls, unless noted: active = hit-call score of the fitted dose curve at least 0.9, where 1 is the maximum; inactive = score below 0.9.

Key:
[1] = CCTE_Deisenroth_5AR_NBTE_donor: CCTE's 5alpha-reductase NanoBRET Target Engagement Assay […], Deisenroth Lab (AID 2284319); details: actives raise or lower the signal
In short: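 HEK293T cells were reverse transfected with an SRD5A2-NanoLuc vector for 20 h, exposed to test chemical (8 points, 10 nM - 29.9 uM) for 3 h, then testosterone tracer for 2 h more. Donor luminescence (460 nm) was read; bidirectional fit versus DMSO.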

[2] = CCTE_Deisenroth_5AR_NBTE_acceptor: CCTE's 5alpha-reductase NanoBRET Target Engagement Assay - Autofluorescence Screen, Deisenroth Lab (AID 2284321); details: actives raise or lower the signal;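 note: compound fluorescence in the acceptor channel under 460 nm excitation flags autofluorescence artifacts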
Procedure: CCTE_Deisenroth_5AR NBTE (5alpha-reductase NanoBRET Target Engagement Assay) is a cell-based, single-readout assay that uses HEK293T, a human kidney cell line, with measurements taken at 5 hours after chemical dosing in a 384 well plate. This assay includes a primary and secondary screen as well as an autofluorscence screen.CCTE_Deisenroth_5AR NBTE_acceptor is one of four assay components measured from the CCTE_Deisenroth_5AR NBTE assay. It is designed to make measurements of resonant fluorescence generated by bioluminescent energy transfer to a target fluorophore, as detected by fluorescence intensity emission signals using spectrometry technology.Data from the assay component CCTE_Deisenroth_5AR NBTE_acceptor was analyzed into 1 assay endpoint. This assay endpoint, CCTE_Deisenroth_5AR NBTE_acceptor, was analyzed with bidirectional fitting relative to DMSO as the negative control and baseline of activity. Using a type of inducible reporter, gain or loss-of-signal activity can be used to understand changes in the acceptor fluorescence as related to 5alpha-reductase catalytic function. Furthermore, this assay endpoint can be referred to as a secondary readout, because this assay has produced multiple assay endpoints where this one serves an artifact detection function.
Chemicals from the blinded ToxCast library were diluted 1000-fold in DMSO to an assumed nominal concentration of 100 uM. Samples were scanned in three independent runs (n=3) on a multi-mode plate reader at a fixed excitation wavelength of 460 nm with emission filter set at […]. For reference, tracer was included at DMSO-solubilized concentrations of 100 uM (the top tested concentration for each test chemical) and 600 nM (the final working concentration of the tracer probe).

[3] = tested on: SRD5A2 (gene 6716); experiment: CCTE_Deisenroth_5AR_NBTE_ratio: CCTE's 5alpha-reductase NanoBRET Target Engagement Assay - Ratio, Deisenroth Lab (AID 2284322); details: actives raise or lower the signal
In short: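 HEK293T cells transiently expressing an SRD5A2-NanoLuc fusion (20 h post-transfection) were exposed to test chemical (10 nM - 29.9 uM, 8 points) for 3 h, then testosterone tracer for a further 2 h. Acceptor/donor BRET ratio was fitted bidirectionally against DMSO baseline.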

[4] = CCTE_Mundy_HCI_iCellGluta_NOG_NeuriteLength: CCTE's Neurite Outgrowth Assay in iCellGluta cells for Neurite Length, Mundy Lab (AID 2284318; active = hit-call score of the fitted dose curve at least 0.9, where 1 is the maximum)
In short: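 Automated high-content imaging of betaIII-tubulin (Alexa Fluor-488) and Hoechst-stained cells gave neurite length, normalized to the DMSO baseline.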

[5] = TAMU_PeakParms_SingleDonor1434_Asystole: Texas A&M University (TAMU) 1.5-hr Human Induced Pluripotent Stem Cell (iPSC)-derived Cardiomyocytes Calcium (Ca+2) Flux Assay for Cardiotoxicity: Asystole (quiescence of beating) (AID 2284328; active = hit-call score of the fitted dose curve at least 0.9, where 1 is the maximum)
In short: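 Donor 1434 iPSC-cardiomyocytes exposed 90 min at 37C, 5% CO2, to 0.2, 1, 10 and 100 uM in 0.5% DMSO. Ca2+ dye fluorescence gave average peak frequency; POD is EC95, a 95% beat-rate drop versus controls.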

[6] = tested on: IYD (gene 389434); experiment: CCTE_GLTED_hIYD: CCTE's human Iodotyrosine Deiodinase (xIYD) Inhibition Assay, Great Lakes Toxicology and Ecology Division (GLTED) Lab (AID 2284317; active = hit-call score of the fitted dose curve at least 0.9, where 1 is the maximum)
Procedure: CCTE_GLTED_hIYD is a cell-free, single-readout assay that uses human iodotyrosine deiodinase (hIYD) enzyme produced with baculovirus-insect cell system. The assay is based on iodide release measured by the Sandell-Kolthoff method and is run in 96-well plate format with assay plates run in triplicate (n=3) with measurements taken at 3 hours after chemical dosing. Platewise-normalization was used based on positive control (3-Nitro-L-tyrosine, MNT) and negative/solvent controls (DMSO, NaOH).CCTE_GLTED_hIYD is the assay component measured from the CCTE_GLTED_hIYD assay. It measures substrate involved in regulation of catalytic activity using spectrophotometry. The assay measures the deiodination activity of human IYD on the substrate monoiodotyrosine (MIT). After 3h incubation of substrate, enzyme, and test chemical, the components are applied to a 96-well Dowex column. Free iodide is not retained by the column and is separated from interfering assay components. The free iodide is measured by the Sandell-Kolthoff reaction in which the rate of reduction of cerium (Ce+4 to Ce+3) by arsenic (As+3 to As+5) is increased by the presence of iodide. This is observed as the loss of yellow color in the reaction and the quantified by the change in absorbance at 420 nm. The change in reaction rate is proportional to the amount of iodide present.Data from the assay component CCTE_GLTED_hIYD was analyzed at the assay endpoint CCTE_GLTED_hIYD in the positive analysis fitting direction relative to DMSO as the negative control and baseline of activity. Using a type of enzyme reporter, loss-of-signal activity can be used to understand iodotyrosine deiodinase activity. To generalize the intended target to other relatable targets, this assay endpoint is annotated to the 'dehalogenase' intended target family, where the subfamily is 'iodotyrosine deiodinase'.
Human thyroxine binding globulin (TBG) assay, developed at Great Lakes Toxicology and Ecology Division (GLTED) within the EPA's Center for Computational Toxicology and Exposure (CCTE), is designed to test the chemicals' ability to displace T4 from the TBG protein. The method used was largely based on Montano et al. (2012). This work describes the utilization of ANSA fluorescence when bound to the protein to approximate binding affinity of chemicals through a reduction of fluorescence when ANSA is displaced. This assay was conducted in 96-well plates with an incubation at 4C for 2 hours in a final volume of 200 uL. Final assay conditions included 0.0625 uM TBG, 0.6 uM ANSA, and 0.5% DMSO in 0.1 M phosphate buffer, pH=7.5.

[7] = VALA_TUBHUV_Antagonist_TubuleLength: VALA Sciences human Umbilical Vein Endothelial Tubule Formation (TUBHUV) Antagonism Assay (AID 2284325; active = hit-call score of the fitted dose curve at least 0.9, where 1 is the maximum)
In short: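 Tubule length was imaged via CD31 immunofluorescence after a further 3-day compound exposure in 10 ng/ml VEGF, following 3-day pre-culture of HUVEC with HDF at 1:3. Vehicle 0.1% DMSO; suramin (100 uM) inhibition control.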

[8] = VALA_TUBIPS_Antagonist_TubuleLength: VALA Sciences human iPS-derived Endothelial Tubule Formation (TUBIPS) Antagonist Assay (AID 2284313; active = hit-call score of the fitted dose curve at least 0.9, where 1 is the maximum)
In short: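 Tubule length was quantified by high-content imaging of CD31- and nuclear-stained cells, with 0.1% DMSO as neutral and 100 uM suramin as inhibition control. Compounds were applied for 3 days, in 10 ng/ml VEGF, to cultures pre-grown 3 days.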

[9] = VALA_MIGHUV2_WoundArea: VALA Sciences human Umbilical Vein Endothelial Cell Migration (MIGHUV) Assay, Area of Scratch Wound after Recovery (AID 2284316; active = hit-call score of the fitted dose curve at least 0.9, where 1 is the maximum)
In short: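 Wound-area endpoint read by fluorescence imaging of Hoechst-stained nuclei after a 24 h recovery period following scratch of HUVEC monolayers (9000 cells/well). Chemicals dosed within 30 min post-scratch, triplicate 6-point series, 0.1% DMSO vehicle; Cytochalasin D positive control.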

[10] = tested on: TTR (gene 7276); experiment: CCTE_GLTED_hTTR_0.5uM: CCTE's human Transthyretin (hTTR) Inhibition Assay, with 0.5uM TTR, Great Lakes Toxicology and Ecology Division (GLTED) Lab (AID 2284320)
In short: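 Probe (ANSA) displacement from 0.5 uM human transthyretin was followed by fluorescence (ex 380, em 475) after a 2 h incubation with chemical. Activity was scored as signal loss and fitted positively relative to DMSO.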

With CCC(C)(NC(=O)c1cc(Cl)c(C)c(Cl)c1)C(=O)CCl (stereo not given) the outcome [1] was “inactive”, the outcome [2] was “inactive” and the outcome [3] was “inactive”.

With O=S1OCC2C(CO1)C1(Cl)C(Cl)=C(Cl)C2(Cl)C1(Cl)Cl (stereo not given) the AC50 [4] was 8.78 µM (active), the outcome [1] was “inactive” and the outcome [2] was “inactive”. For the same molecule, the outcome [3] was “inactive” and the outcome [5] was “inactive”.

In the case of CCC(C)(C)C(=O)OC1=C(c2ccc(Cl)cc2Cl)C(=O)OC12CCCCC2, the AC50 [4] is reported as 21.9 µM (active).

For CCCN(CCOc1c(Cl)cc(Cl)cc1Cl)C(=O)n1ccnc1, the outcome [6] was “inactive”, the outcome [1] was “inactive” and the outcome [2] was “inactive”. For the same molecule, the outcome [3] was “inactive”.

In the case of Oc1cc(Cl)ccc1Oc1ccc(Cl)cc1Cl, the AC50 [6] is reported as 37.2 µM (active) and 55.2 µM (active) and 24.3 µM (active) and the outcome [7] is reported as “inactive”.

With CC1(c2ccc(Oc3ccccc3)cc2)OC(=O)N(Nc2ccccc2)C1=O (stereo not given) the outcome [4] was “inactive”, the outcome [1] was “inactive” and the outcome [2] was “inactive”. For the same molecule, the AC50 [3] was 9.91 µM (active).

In the case of CCC(C)Nc1c([N+](=O)[O-])cc(C(C)(C)C)cc1[N+](=O)[O-] (stereo not given), the outcome [1] is reported as “inactive”, the outcome [2] is reported as “inactive” and the outcome [3] is reported as “inactive”.

In the case of CC[C@H](C)[C@H]1O[C@]2(C=C[C@@H]1C)C[C@@H]1C[C@@H](C/C=C(\C)[C@@H](O[C@H]3C[C@H](OC)[C@@H](O[C@H]4C[C@H](OC)[C@@H](O)[C@H](C)O4)[C@H](C)O3)[C@@H](C)/C=C/C=C3\CO[C@@H]4[C@H](O)C(C)=C[C@@H](C(=O)O1)[C@]34O)O2 (tested in a mixture with another compound), the AC50 [4] is reported as 3.44 µM (active).

In the case of O=[N+]([O-])/N=C1\NCCN1Cc1ccc(Cl)nc1, the AC50 [4] is reported as 15 µM (active), the outcome [1] is reported as “inactive” and the outcome [2] is reported as “inactive”. For the same molecule, the outcome [3] was “inactive”.

For O=C1c2ccccc2C(=O)N1SC(Cl)(Cl)Cl, the outcome [1] was “inactive”, the outcome [2] was “inactive” and the outcome [3] was “inactive”.

In the case of COP(=O)(OC)OC=C(Cl)Cl, the AC50 [4] is reported as 12.9 µM (active).

For CCOCN(C(=O)CCl)c1c(C)cccc1CC, the outcome [6] was “inactive” and the outcome [5] was “inactive”.

For CC(C)N(C(=O)COc1nnc(C(F)(F)F)s1)c1ccc(F)cc1, the outcome [4] was “inactive”.

For CCCN(CCC)c1c([N+](=O)[O-])cc(C(F)(F)F)cc1[N+](=O)[O-], the outcome [1] was “inactive”, the outcome [2] was “inactive” and the outcome [3] was “inactive”.

With CN1CSC(=S)N(C)C1 the outcome [5] was “inactive”.

For COP(=S)(OC)Oc1ccc([N+](=O)[O-])cc1, the AC50 [4] was 21.6 µM (active).

In the case of CC1(C)C(C=C(Cl)Cl)C1C(=O)OC(C#N)c1ccc(F)c(Oc2ccccc2)c1 (stereo not given), the AC50 [4] is reported as 9.9 µM (active) and the outcome [4] is reported as “inactive”.

With CNC(=O)CSP(=S)(OC)OC the outcome [4] was “inactive”.

For ClC1C(Cl)C(Cl)C(Cl)C(Cl)C1Cl (stereo not given), the outcome [1] was “inactive”, the outcome [2] was “inactive” and the outcome [3] was “inactive”. For the same molecule, the outcome [5] was “inactive”.

For O=C(O)COc1ccc(Cl)cc1Cl, the outcome [4] was “inactive”.

For O=S(=O)(O)C(F)(F)C(F)(F)C(F)(F)C(F)(F)C(F)(F)C(F)(F)C(F)(F)C(F)(F)F, the outcome [8] was “inactive”, the outcome [9] was “inactive” and the AC50 [6] was 59 µM (active) and 90.4 µM (active). The outcome [6] was “inactive”, the outcome [4] was “inactive” and the AC50 [10] was 489 nM (active) and 455 nM (active).

In the case of O=C(O)C(F)(F)C(F)(F)C(F)(F)C(F)(F)C(F)(F)C(F)(F)C(F)(F)F, the outcome [4] is reported as “inactive” and the AC50 [10] is reported as 450 nM (active) [middle of 4 runs].
